# Laboratory results: publication PMC4336329 (PLoS ONE, 2015)
# The campaign covered roughly 310,000 compounds. About 2,200 (0.71%) showed an effect of 50% or more. Effects have a minus sign here. This is one part of a sample in which strong results are shown more often than they occur.
# Biological target: human ether-à-go-go-related gene (hERG) potassium channel (human, UniProt Q12809)
# Test: primary screen, population patch clamp on CHO cells stably expressing hERG; higher = less effect of the substance
# Experimental: Briefly, Chinese hamster ovary (CHO) cells stably expressing the hERG channel were dislodged from tissue culture flasks and dispensed into PPC plates. […] During the recording, background leak currents were estimated by a 100 ms step to -80 mV from an initial holding potential of -70 mV and subtracted from the subsequent current measurement. The campaign was conducted in two phases using slight differences in recording protocol. In the first phase, the initial voltage pulse used a 100 ms step to -30 mV from a holding potential of -70 mV, a 2 s conditioning step to +25 mV, and a 2 s test step to -30 mV. During the second phase of the screen, the potential during the conditioning step was raised to +45 mV. In both phases of the campaign, a secondary voltage pulse was applied using the same parameters as the second phase initial pulse. The initial and secondary pulses were applied in the absence of compound, and upon application of 1 μM and 10 μM test concentrations. Small molecule effects on hERG current density were quantified by […].
# Sequence of human ether-à-go-go-related gene (hERG) potassium channel (Q12809 whole entry, looked up): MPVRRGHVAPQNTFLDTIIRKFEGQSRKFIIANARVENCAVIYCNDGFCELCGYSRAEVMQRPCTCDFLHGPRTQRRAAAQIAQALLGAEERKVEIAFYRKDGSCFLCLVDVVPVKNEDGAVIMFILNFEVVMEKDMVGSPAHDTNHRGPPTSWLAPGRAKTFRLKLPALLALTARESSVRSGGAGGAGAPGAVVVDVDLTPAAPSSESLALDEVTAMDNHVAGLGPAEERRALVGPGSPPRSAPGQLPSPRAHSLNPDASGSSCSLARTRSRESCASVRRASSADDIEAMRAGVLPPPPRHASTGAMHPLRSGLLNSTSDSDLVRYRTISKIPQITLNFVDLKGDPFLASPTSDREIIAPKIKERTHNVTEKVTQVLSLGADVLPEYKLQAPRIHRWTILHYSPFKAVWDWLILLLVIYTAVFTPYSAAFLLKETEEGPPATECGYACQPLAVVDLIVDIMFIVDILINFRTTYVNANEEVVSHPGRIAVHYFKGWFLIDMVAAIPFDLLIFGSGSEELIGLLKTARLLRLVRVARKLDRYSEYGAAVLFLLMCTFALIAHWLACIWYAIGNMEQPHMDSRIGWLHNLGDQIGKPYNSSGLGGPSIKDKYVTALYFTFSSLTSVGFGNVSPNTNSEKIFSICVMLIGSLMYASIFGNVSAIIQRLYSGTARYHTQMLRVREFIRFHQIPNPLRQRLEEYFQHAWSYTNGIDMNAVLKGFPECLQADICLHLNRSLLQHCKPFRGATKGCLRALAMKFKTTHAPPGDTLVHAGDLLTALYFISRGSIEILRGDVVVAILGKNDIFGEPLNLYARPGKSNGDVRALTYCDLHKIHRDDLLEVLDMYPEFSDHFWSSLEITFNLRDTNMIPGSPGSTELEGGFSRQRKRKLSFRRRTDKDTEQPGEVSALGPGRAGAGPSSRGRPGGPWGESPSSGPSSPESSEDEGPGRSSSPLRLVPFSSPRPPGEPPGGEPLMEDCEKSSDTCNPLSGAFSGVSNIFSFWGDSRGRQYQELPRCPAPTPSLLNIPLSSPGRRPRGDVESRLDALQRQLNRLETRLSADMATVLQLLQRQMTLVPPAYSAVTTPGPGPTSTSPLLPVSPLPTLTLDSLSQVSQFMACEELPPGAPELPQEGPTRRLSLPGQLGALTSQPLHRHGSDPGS
row,SMILES,"hERG current change (%, negative = inhibition) at 1uM [%]"
1,Cc1c(C(=O)N2CCN(CCc3ccccc3)CC2)oc2ccccc12,-36
2,O=C(O)c1ccc(N/N=C/c2ccncc2)cc1,10
3,CCN(CC(=O)Nc1c(F)cccc1F)C(=O)CSC(=S)N1CCCC1,6.34
4,Cc1ccc(-n2c(SCC(=O)NCc3cccs3)nnc2-c2ccoc2C)cc1,-16.5
5,Cc1c(CN(C)C)c2c(n1C)C(=O)c1ccc(Br)cc1-2.Cl,-2.4
6,CCN1CCN(c2c(C(=O)c3ccc(OC)cc3)cnc3ccccc23)CC1,-67.9
7,CN(C)c1ccc(/C=C(\NC(=O)c2ccccc2)C(=O)NCCCn2ccnc2)cc1,9.45
8,O=C(O)C(=O)O.O=C(c1ccc([N+](=O)[O-])cc1)N1CCN(Cc2ccccc2[N+](=O)[O-])CC1,-70.1
9,CNC(=S)Nc1ccc(C(N)=O)cc1,10.2
10,COc1ccc(OCC(=O)NNC(=O)C(=O)Nc2cc(OC)ccc2OC)cc1,13.5
11,CC1CC(C)CN(CCCOc2ccccc2[N+](=O)[O-])C1.O=C(O)C(=O)O (centres unmarked),5.91
12,NS(=O)(=O)c1ccc(O)c(N2C(=O)c3cccc4c(C(=O)O)ccc(c34)C2=O)c1,10.3
13,Cc1ccc(CNC(=O)N2CCN(c3ccc(C)cc3)CC2)cc1,14.1
14,Cc1ccc(NC(=O)COc2ccccc2C(N)=O)cc1S(=O)(=O)N1CCCCCC1,-0.137
15,O=C(CN1CCN(CCC(=O)Nc2ccccc2F)CC1)Nc1ccc(F)cc1,-78.3
16,Cc1ccc(/C=C2/SC(=Nc3ccc(F)cc3)NC2=O)s1,13
17,COc1cc(S(=O)(=O)N2CCN(C)CC2)ccc1Cl,14.8
18,CCOC(=O)N1CCN(C(=O)CSc2ccc3nnc(-c4ccccn4)n3n2)CC1,2.22
19,O=C(NCCCn1ccnc1)/C(=C\c1ccccc1Cl)NC(=O)c1ccccc1,6.1
20,CC(=O)c1ccc(OCCCC(=O)Nc2cccc(S(=O)(=O)N3CCCCC3)c2)cc1,-3.68
21,CC(OC(=O)CCC1CCCCC1)C(=O)Nc1ccc(S(N)(=O)=O)cc1 (centres unmarked),9.83
22,CC1CCN(CCn2c(=S)[nH]c3ccccc3c2=O)CC1,1.9

row,SMILES,"hERG current change (%, negative = inhibition) at 1uM [%]"
1,Cl.OC(COc1ccc(Cl)cc1)CN1CCC(Cc2ccccc2)CC1 (centres unmarked),-89.6
2,COc1ccc(CN2CCC(CO)(Cc3cccc(C(F)(F)F)c3)CC2)cc1Cn1cccn1,-35.3
3,Cc1ccc(/C=C/C(=O)NCCCN2CCN(CCCNC(=O)/C=C/c3ccc(C)cc3)CC2)cc1,7.32
4,Cc1ccccc1N1CCN(CCCN2C(=O)CC(=C(c3ccccc3)c3ccccc3)C2=O)CC1,3.79
5,Cl.O=C(COc1ccccc1F)NC1CCN(Cc2ccccc2)CC1,-3.6
6,CCN1C(=C(C#N)C#N)C=Cc2cc(C)ccc21,14.9
7,O=C(NCCCN1CCN(c2ccccc2F)CC1)Nc1ccc(F)cc1,-47.6
8,CCN(CC(=O)NCc1cccs1)C(=O)c1ccc(-c2ccccc2F)o1,-7.69
9,Cn1c(=O)[nH]c(=O)c2c1nc(N1CCCCCC1)n2CCSc1nc2ccccc2o1,7.86
10,CC(C)C(C(=O)C=[N+]=[N-])N1C(=O)c2ccccc2C1=O (centres unmarked),11.2
11,COc1ccccc1S(=O)(=O)CC(O)COc1ccc(F)cc1Cl (centres unmarked),12.6
12,Cc1ccc(OCc2cc(C(=O)NCC(C)(C)N3CCOCC3)no2)cc1C,4.83
13,CCN(CC)/C(=N\S(=O)(=O)c1ccccc1C)c1ccccc1,-5.09
14,O=C(NCc1ccco1)C1CCN(c2ccc(S(=O)(=O)N3CCOCC3)cc2[N+](=O)[O-])CC1,-51.5
15,CCCCNC(C(=O)Nc1ccc([N+](=O)[O-])cc1Br)c1ccccc1 (centres unmarked),10.5
16,CCCc1nnc(NC(=O)c2nc(S(=O)(=O)Cc3cccc(C)c3)ncc2Cl)s1,21
17,CN(C)CCCn1c(SCC(=O)Nc2nc(-c3cccc(Br)c3)cs2)nc2ccccc2c1=O,-3.37
18,CCC1(CC)NC(=O)N(CC(=O)OCC(=O)Nc2ccc(F)c(F)c2F)C1=O,4.85
19,CC1CCN(C(=O)COC(=O)C23CC4CC(CC(O)(C4)C2)C3)CC1,18.8
20,COCCCn1c(Cc2csc(Nc3cccc(Cl)c3)n2)nnc1SCC(=O)OC1CCCCC1,-0.506
21,Clc1ccc2[nH]c3c(NCC4CCCO4)ncnc3c2c1 (centres unmarked),-3.05
22,CSc1ccc(/C=C(/NC(=O)c2ccccc2)C(=O)NCCCn2ccnc2)cc1,-15.6

row,SMILES,"hERG current change (%, negative = inhibition) at 1uM [%]"
1,Cc1ccc(C(C)NC(=O)CSc2ccc(S(=O)(=O)N3CCOCC3)cn2)cc1C (centres unmarked),5.8
2,CCOC(=O)Cn1nnc(-c2cccc(OC)c2)n1,9.82
3,O=C(O)CCSc1nc2ccccc2n1Cc1ccccc1,13.1
4,COc1ccc(N2CCN(C(=O)c3cccc(NC(=O)c4ccco4)c3)CC2)cc1,-8.07
5,CCCCN(C)CCCNC(=O)c1cn(C)c2ccc(S(=O)(=O)N(C)C3CCCCC3)cc2c1=O,-45.6
6,Cc1ccc(CN2CCN(CC(=O)NCCCN3CCN(c4ccc(F)cc4)CC3)C2=O)cc1,-56.6
7,O=S(=O)(NCc1cccnc1)c1ccc(Br)c2ccccc12,7.97
8,COc1cc2c(cc1OC)CN(CC(=O)Nc1ccccc1C(=O)NC1CC1)CC2,-6.04
9,COc1cccc(CNC(=O)CCC2CCCN(Cc3cc(Cl)ccc3O)C2)c1 (centres unmarked),-20
10,CCN1CCN(C(CNS(=O)(=O)c2ccc(OC)c(C)c2)c2cccnc2)CC1 (centres unmarked),-27.5
11,OCC1(Cc2ccccc2F)CCCN(CCc2ccccc2)C1 (centres unmarked),-30.5
12,C=CCn1c(SCC(=O)N(CC)C2CCS(=O)(=O)C2)nc2cc(C(=O)O)ccc2c1=O (centres unmarked),16.4
13,O=C(Nc1ccccc1N1CCN(C(=O)c2ccc(Cl)cc2)CC1)c1cccnc1,-77
14,CN(C)C1=NC[C@H](Cc2ccccc2)N1CCCCc1ccccc1,-42.2
15,CCN(CC)CCNCC(O)(c1ccc(Cl)cc1)c1ccc(Cl)cc1,-84.4
16,CNc1c([N+](=O)[O-])cnn1-c1ccccc1Cl,-13.4
17,CC(=O)Nc1ccc(N(C(=O)c2ccccn2)C(C(=O)NC2CCCCC2)c2ccc(F)cc2)cc1 (centres unmarked),12.2
18,COc1ccc(NC(=O)NCCCN2CCc3ccccc3C2)cc1,-69.5
19,CCOc1ccccc1CN1CCN(Cc2[nH]c3ccccc3c2C)CC1CCO (centres unmarked),-13
20,NC(=O)CSc1nnc(CNc2ccc(F)cc2)n1CC1CCCO1 (centres unmarked),-1.77
21,Cc1ccc(OCC(O)CNC2CCCC2)cc1C.Cl (centres unmarked),8.86
22,CC1CCN(S(=O)(=O)c2ccc3c(c2)n(C)c(=O)n3C)CC1,0.216

row,SMILES,"hERG current change (%, negative = inhibition) at 1uM [%]"
1,C[C@@H](C(=O)NCc1c(F)cccc1Cl)N1C(=O)N2CCc3c([nH]c4ccccc34)[C@@]2(C)C1=O,4.12
2,COc1cc2c(c(OC)c1OC)-c1c(cc3c(c1OC)OCO3)C[C@H](C)[C@@](C)(O)C2,17.5
3,OC(COC(c1ccccc1)c1ccccc1)CN1CCN(c2ccccn2)CC1 (centres unmarked),-73.5
4,CCN(CC(=O)Nc1c(F)cccc1F)C(=O)c1ccc2ncsc2c1,12.3
5,Cc1cccc(S(=O)(=O)Nc2cccc3c2C(=O)c2ccccc2-3)c1,3.03
6,Cl.N=c1ccn(Cc2ccccc2Cl)cc1,16.8
7,O=C(CN1C(=O)CCC1=O)Nc1nc(-c2nc3ccccc3s2)cs1,-4.37
8,COC(=O)c1cc2c(=O)n3ccccc3nc2n(Cc2cccnc2)c1=N,-51.5
9,CCN(CC1CCCN(CCc2cccc(F)c2)C1)C(=O)c1cc(C)oc1C (centres unmarked),-2.34
10,CCCCN(C(=O)c1cc(OC)c(OC)c(OC)c1)C1=CC2CCC(C1)N2C.Cl (centres unmarked),8.68
11,CC(C)C[NH+]=c1cc(-c2ccccc2)oc2ccc(Cl)cc12.F[B-](F)(F)F,-81.1
12,Cc1cc(N2CCN(C(=O)c3ccco3)CC2)c2ccccc2n1,-68.6
13,O=C(NCCCN1CCc2ccccc2C1)Nc1ccc(Cl)cc1,-44.5
14,Cc1nnc(C)c2c(C)n(C(c3ccccc3)c3ccccc3)c(C)c12,-65.7
15,Cc1ccc(C(=O)N[C@@H](C)CN2C3=NC[C@H](Cc4ccccc4)N3C[C@H]2Cc2ccc(O)cc2)cc1Br,-68.1
16,CCc1ccccc1NC(=O)Nc1c(C)n(C)n(-c2ccccc2)c1=O,-14.2
17,COc1ccccc1C(=O)Nc1ccnn1C1CCN(Cc2csc(C(C)=O)c2)CC1,-50.9
18,COc1ccc(Cn2nnnc2C(c2ccc(C)cc2)N2CCN(C3CCCC3)CC2)cc1.Cl (centres unmarked),-32.4
19,Cc1ccc(-n2cccn2)c(CN2CCCC(C(=O)c3sccc3C)C2)c1 (centres unmarked),-82.8
20,CCn1cc(C(=O)NCCCN2CCCC2)c(=O)c2cc(S(=O)(=O)N3CCc4ccccc4C3)ccc21,6.45
